Results from PubChem BioAssay (NCI).
This is part of a sample that, as a whole, favours compounds with a hit. Of some 83,000 tested, about 20% had one in any assay.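 Treatment: one concentration, 48 hours, 96-well format. Scoring: percent growth, with anything below 10 considered active.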 A number with no mark means an inactive call. Activity calls are given as the source filed them.

Test system: HL-60(TB) leukemia
Experiment: NCI-60 one-dose screen, 48 h (100 = growth as untreated, 0 = no growth, -100 = all killed)
Conditions: 10 µM unless noted

SMILES	growth
Cc1cccc2c(=O)c3c(sc12)c(NCCNCCO)nc1ccccc13	-58.4% (active)
Cc1ncc(C(=O)Nc2ccc(CN3CCN(C)CC3)c(C(F)(F)F)c2)cc1C#Cc1cnc2cccnn12	-28.2% (active)
C=C1C(=O)O[C@H]2[C@H]1CC/C(COC(=O)c1ccc(C#N)cc1)=C\CC[C@@]1(C)O[C@@H]21	-33.6% (active)
Cc1ccc2c(n1)C(=O)c1[nH]c3ccccc3c1C2=O	67.8%
O=c1[nH]nc(-c2ccc(Br)cc2)cc1Cc1ccc(O)cc1	85.4%
O=C(Oc1ccc2c(c1)sc1nc(-c3ccccc3)[nH]c(=O)c12)C(F)(F)F	2.56% (active)
Nc1ccc2c(c1)C(=O)c1cc(Cl)c(Cl)cc1-2	76.2%
COc1ccc2nc3cc(Cl)ccc3c(NCCCCCN3CCCCC3)c2c1	-42.2% (active)
CC/C=C\C[C@H]1CC=C2C(=O)C=C[C@@H]2CC=CCCCC(=O)O[C@@H](CCCCC)CC=C2C(=O)C=C[C@@H]2CC=CCCCC(=O)O[C@@H](CCCCC)CC=C2C(=O)C=C[C@@H]2CC=CCCCC(=O)O[C@@H](CCCCC)CC=C2C(=O)C=C[C@@H]2CC=CCCCC(=O)O1	-15.3% [7.9 µM] (active)
O=C1Cc2c(sc3c(F)cccc23)C(c2ccccc2[N+](=O)[O-])N1 (stereo not given)	116%
COc1ccc(/C=C\c2cc(OC)c(OC)c(OC)c2)cc1OC(=O)c1cccc(Cn2cc(CCOC(=O)[C@H](N)Cc3cn(C)c4ccccc34)nn2)c1	-42.7% (active)
Cn1c(=O)[nH]c(=O)c2nc3c(nc21)-c1ccccc1C3=O	101%
CC1(C)CC[C@]2(CO)CC[C@]3(C)[C@H](CC[C@@H]4[C@@]5(C)CC[C@H](O)C(C)(C)[C@@H]5CC[C@]43C)[C@H]2[C@H]1O	117%
O=c1nc(N2CCOCC2)oc2c(-c3cccc4ccccc34)cccc12	93.6%
Fc1ccc2c(c1)c(-c1nc(-c3c[nH]c4ncccc34)cs1)cn2CCCN1CCOCC1	21.9%
COc1ccc(Cc2cc(-c3ccccc3C)n[nH]c2=O)cc1	92.4%
CC1(C)CC(=O)C2=C(C1)Oc1nc(N)c(C#N)c(N)c1C2c1ccc(F)cc1 (stereo not given)	107%
N#CC1C(=N)Cc2ccccc2-c2ccccc21 (stereo not given)	28.2%
CC1CN(C(C)C)C(=S)N(c2ccccc2)C1=O (stereo not given)	113%
CC(C)N(C(=S)SSC(=S)N(C(C)C)C(C)C)C(C)C	122%

SMILES	growth
O=C(O)C[C@H](O)C[C@H](O)/C=C/c1c(C2CC2)nc2ccccc2c1-c1ccc(F)cc1	66.2%
Cc1ccc(CNc2ccc3nc(CCC(C)C)[nH]c3c2)cc1	93.7%
CN(C)CCOc1ccc2c(c1)C(=O)/C(=C\c1ncc([N+](=O)[O-])n1C)C2	-51.8% (active)
CCOC(=O)NC(Cc1ccccc1)c1ccccc1 (stereo not given)	94.2%
COc1ccc(/C=C/C(=O)c2ccc(O)c(CN3CCN(c4cc5c(cc4F)c(=O)c(C(=O)O)cn5C4CC4)CC3)c2)cc1	0.375% (active)
Cc1ccc(C)c(-c2csc(Nc3ccc(C)c(C)c3)n2)c1	34.4%
CC(C)N(C(=O)c1ccccc1)C(C)C	100%
c1ccc(CSc2ncccc2-c2nnc(SCCN3CCOCC3)o2)cc1	101%
COc1ccc(-c2cc(-c3cc(OC)c(OC)c(OC)c3)c(C#N)c(=O)n2CCCCCC(=O)NO)cc1	103%
CSC[C@H](NC(=O)COc1cccc2cnccc12)C(=O)NC(Cc1ccccc1)C(O)C(=O)N1CSC[C@H]1C(=O)NC(C)(C)C (stereo not given in full)	140%
CCOC(=O)c1c(NC(=O)c2ccccc2)sc2c(O)c(CN(CC)CC)ccc12	0.395% (active)
CCOC(=O)CC1CSC(N/N=C/c2ccc(O)cc2)=N1 (stereo not given)	97.6%
c1cnc2[nH]cc(-c3nc(-c4ccsc4)cs3)c2c1	104%
O=C(NC1CCC(Br)CC1)C1CCCC(S(=O)(=O)NC2CCCCC2)C1 (stereo not given)	4.46% [25 µM] (active)
COc1ccc(/C=C2/SC(=O)N(CC(=O)N3CCN(c4cc5c(cc4F)c(=O)c(C(=O)O)cn5C4CC4)CC3)C2=O)cc1	105%
O=C(c1ccccc1)N1N=C(c2ccc(-n3ccc(C(F)(F)F)n3)cc2)CC1c1ccc[nH]1 (stereo not given)	93.3%
Oc1ccc2ccccc2c1CN1CCOCC1	105%
C[C@@H]1CC[C@@H]2[C@@H]1[C@H](OC(=O)c1ccc3ccccc3c1)[C@]1(C3CCCCC3)C[C@@H](OC(=O)CO)[C@@]2(C)O1	30.6%
CS(=O)(=O)Nc1cc(-c2ccc3ncnc(Nc4ccc5c(cnn5Cc5cccnc5)c4)c3c2)cnc1Cl	33.6%
O=S(=O)(Nc1ccc(Cl)c(Cl)c1)c1ccc(-c2cnc(C3CC3)o2)cc1	18.6%
